Test results: ChEMBL document CHEMBL3988442, “University of Dundee, Small-Polar-MMV Screening Library” (2021)
Out of some 48,000 compounds screened, about 13,000 (27%) showed an effect of 50% or more. Some of the results follow.

System: Wolbachia pipientis
Assay: Anti-Wolbachia Cell-Based Screen
Assay type: functional
Set-up: scale not given: in the data most compounds retested in dose-response had high values
Conditions: 5 µM

Row | SMILES | Percent Effect
1 | CCN1CC[C@@]2(C(=O)N3CCOCC3)CCN(C(=O)NC)CC[C@@H]12.O=C(O)C(F)(F)F | -38.24%
2 | CC(C)OCCC1CCCCN1S(=O)(=O)c1cnn(C)c1 (stereo not given) | -6.246%
3 | CN(C)c1ccc(C(CNS(=O)(=O)c2cccs2)N2CCCC2)cc1 (stereo not given) | 108.3%
4 | Cc1noc(-c2ccc(N(C)Cc3nccs3)nc2)n1 | -5.626%
5 | Cc1ccc(C(C(=O)NCCN2CCCCCC2)N(C)C)cc1 (stereo not given) | -4.058%
6 | Cc1nnc(CN2C[C@H](NC(=O)CC3CCCC3)[C@@H](C3CC3)C2)s1 | -5.316%
7 | Cc1nc(CCCN2CCOCC2)n(Cc2ccc(F)cc2)n1 | -6.384%
8 | Cc1nc(CN2CC[C@@H]3O[C@@H](C(=O)N4CCOCC4)C[C@@H]32)cs1.O=C(O)C(F)(F)F | 95.13%
9 | N#Cc1c(SCCN2CCOCC2)sc2c(O)cc(O)nc12 | 143.1%
10 | Nc1nc(CN2CCOC(Cn3cccn3)C2)nc2ccccc12 (stereo not given) | 54.57%
11 | CCn1c(C2CCCN(Cc3cc(OC)cc(OC)c3)C2)nn(C)c1=O (stereo not given) | -1.28%
12 | CC(=O)c1c(O)ccnc1C(F)(F)F | -30.29%
13 | CCCOc1cccc(NS(=O)(=O)c2cc(C(=O)O)cs2)c1 | 12.59%
14 | COc1cccc(OCC(=O)N2CCC3(CC2)[C@H](O)C[C@@H]3OC)c1 | 6.956%
15 | Cc1cc(C)n(C(=O)Cn2nc(C)c(I)c2C)n1 | 66.77%
16 | O=C(Nc1cccn(CC(F)(F)F)c1=O)c1ccc(F)cc1 | 7.272%
17 | CC1=C(C(=O)NCc2cccnc2-n2cnc3ccccc32)OCCO1 | -15.12%
18 | C/C(=C\c1ccccc1)CN1CCCC(c2nnc3n2CCNCC3)C1.Cl (stereo not given) | 87.16%
19 | CO[C@@H]1CC[C@H]2[C@H]1OCCN2C(=O)c1nn(C)c2ccccc12 | 115.4%
20 | COc1ccc(OCC2CCCN(c3nc(CO)cs3)C2)cc1 (stereo not given) | 99.62%
21 | COCC(=O)NCc1cc(=O)n2c(n1)CN(Cc1ccncc1)CCC2 | 99.24%
22 | COC(=O)c1ccc(N2CCN(CCC(=O)NC(N)=O)C(C)C2)cc1 (stereo not given) | 4.115%

Row | SMILES | Percent Effect
23 | CS(=O)(=O)N1CCN(Cc2ccc(F)cc2Br)CC1 | 0.07282%
24 | Cn1cnnc1C1CCCN(C(=O)c2ccc3c(c2)OCCCO3)C1 (stereo not given) | 0.4143%
25 | CCn1c(C)nnc1SCCNC(=O)Cn1cnc2ccccc2c1=O | 1.964%
26 | CCCN1CCc2nc(SCc3c(C)cc(C)cc3C)[nH]c(=O)c2C1 | 4.96%
27 | CN(C1CCCCC1)S(=O)(=O)NC1CCCN(c2ncccn2)C1 (stereo not given) | -0.1008%
28 | Cc1cnc(N2CC3(CCN(C(=O)c4ccoc4)C3)C2)nc1 | -4.182%
29 | Cc1onc(N)c1S(=O)(=O)N1CCCCC1C (stereo not given) | -5.745%
30 | Cc1cccn2c(=O)cc(CN3CCCC3Cn3cccn3)nc12 (stereo not given) | 11.97%
31 | CCCN(Cc1cnn(C)c1)S(=O)(=O)c1ccc(F)c(C#N)c1 | 88.2%
32 | OCC1(O)CCN(Cc2ccc(-c3cc[nH]n3)s2)CC1 | -3.236%
33 | COC(=O)c1ccc(Cn2cccc(C(F)(F)F)c2=O)c(OC)c1 | 9.312%
34 | COc1ccc(S(=O)(=O)N2CCCC3(CCCN3S(C)(=O)=O)C2)cc1 (stereo not given) | -14.23%
35 | Cc1nc2c(c(N(C)C)n1)CCN(C(=O)c1ccc(N)nc1)C2 | 84.83%
36 | N#Cc1cccc(S(=O)(=O)N2CCCCC2CCN2CCCC2)c1 (stereo not given) | 93.73%
37 | COc1ccc(C(=O)C2CCCN(c3cc(OC)ncn3)C2)c(C)c1 (stereo not given) | -87.76%
38 | Cc1ccc(CNC(=O)C2c3c(ncn3C(C)C)CCN2S(C)(=O)=O)o1 (stereo not given) | -24.24%
39 | Cl.O=C(c1ccccc1F)N1CC2(CCNCC2)c2cc(Cl)ccc21 | 106.3%
40 | Cc1cc2c(C)cc(O)cc2c(=O)o1 | -3.203%
41 | CNC(=O)CNC(=O)c1ccc(-c2scnc2C)nc1 | 75.09%
42 | Cc1cc(C)n(Cc2cccc(C(=O)NCCN3CCOCC3)c2)n1 | -2.99%
43 | CCCc1cc(=O)[nH]c2nnc(SCC(=O)NCc3ccc(C)cc3)n12 | -24%
44 | COc1ccc(C(N)=O)cc1NCc1noc(-c2ccsc2)n1 | 0.901%

Row | SMILES | Percent Effect
45 | Cc1ccc(CN2CCc3ncc(CNS(C)(=O)=O)n3CC2)o1.O=C(O)C(F)(F)F | -0.4637%
46 | CN(CCN1CCCCC1=O)Cc1cc2cc3c(cc2[nH]c1=O)OCO3 | 9.765%
47 | CC(C)C1CN(S(C)(=O)=O)CCCN1Cc1ccc(F)cc1 (stereo not given) | 3.687%
48 | Cc1noc([C@@H]2C[C@@H]3CCN(CC4CCOCC4)C[C@H]3O2)n1.O=C(O)C(F)(F)F | 8.264%
49 | Cn1ccnc1C(=O)N[C@@H]1CN(CC2CCOCC2)[C@@H]2CCCO[C@@H]21.O=C(O)C(F)(F)F | 97.93%
50 | CCn1c(CN(C)C)nnc1C1CCN(Cc2ccc(Cl)c(F)c2)CC1 | -16.98%
51 | CN(Cc1cc(C(C)(C)C)n[nH]1)C(=O)c1ccccc1C1CCNC1 (stereo not given) | 27.35%
52 | O=C(CS(=O)(=O)Cc1ccccc1)NCc1ccccc1F | -49.77%
53 | CC(=O)Nc1nc(C(=O)Nc2ccc(F)cc2)cs1 | -0.1776%
54 | CO[C@H]1CC[C@H]2[C@H]1OCCN2Cc1ccc(F)c(F)c1.O=C(O)C(F)(F)F | 110.9%
55 | CCn1ncc2c1C(COCC1CC1)N(Cc1c(C)noc1C)CC2.O=C(O)C(F)(F)F.O=C(O)C(F)(F)F (stereo not given) | -2.948%
56 | NC(=O)C1CCCN1Cc1nccn1CC(F)(F)F (stereo not given) | -2.704%
57 | CN1CCC(NC(=O)[C@H]2CC[C@@H]3[C@@H](CCN3c3ncccn3)O2)CC1.O=C(O)C(F)(F)F.O=C(O)C(F)(F)F | 7.6%
58 | CNC(=O)C(C)(C)N1CCC[C@H]1C(=O)NC1CCCC1 | 1.106%
59 | CC(C)=CCN1CCN(Cc2nc3ccccc3[nH]2)[C@H]2CS(=O)(=O)C[C@H]21 | -9.753%
60 | Cc1cccnc1CN(C)CC1(O)CCCN(CC2CCCCC2)C1=O (stereo not given) | 93.19%
61 | O=C(CCC1CCCO1)NCCN1CCCCC1 (stereo not given) | -10.6%
62 | Cc1cc(C(=O)N[C@H](C)c2onc(-c3cccnc3)c2C(=O)O)c(C)o1.Cl | -10.14%
63 | Cc1nc2c(C#N)cnn2c(C)c1CCC(=O)N(C)C1CC1 | -17.24%
64 | O=C(O)C(F)(F)F.O=C(O)C(F)(F)F.c1cc2nc(C3CCN(CC4CC4)CC3)nn2cc1N1CCCC1 | -8.773%
65 | CC(=O)NCC(=O)N1CCN(CCN(C)C)c2ncccc2C1.O=C(O)C(F)(F)F.O=C(O)C(F)(F)F | -13.2%
